The supplement of paper PMC8975748
Structures can show the parent of a compound that is named as a salt. ± gives the standard deviation of the averaged measurements.

Test system: Saccharomyces cerevisiae BY4741 SeMeCo community
Assay: mean cell size (pixel area) (pixels); higher = larger cells
Conditions: 10 µM; 24 h; SM minimal medium
How it was run: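 A fluorescent Saccharomyces cerevisiae BY4741 community carrying four plasmids was used, with each plasmid complementing one auxotrophy and bearing a fluorescent marker. An overnight preculture at OD600 = 1.0 was diluted to OD600 = 0.3, and 70 µl went into 384-well plates acoustically predosed with drug (final 10 µM) in SM medium for 24 h. After paraformaldehyde fixation, cells were imaged by automated confocal microscopy and analysed in Harmony, giving the mean cell pixel area per well. Each value is the average of 3 replicates. Same SeMeCo high-content imaging drug screen: Selleck FDA-approved drugs at 10 µM, 24 h in SM medium, 384-well plates, 3 replicates.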

Row | SMILES | mean cell size
1 | CN[C@@H]1[C@H](O[C@H]2[C@H](O[C@H]3[C@H](O)[C@@H](O)[C@H](NC(=N)N)[C@@H](O)[C@@H]3NC(=N)N)O[C@@H](C)[C@]2(O)CO)O[C@@H](CO)[C@H](O)[C@H]1O [Dihydrostreptomycin sulfate] | 12.2 ± 0.26
2 | C=CCc1ccc(O)c(-c2ccc(O)c(CC=C)c2)c1 [Honokiol] | 12.6 ± 0.22
3 | COCC(=O)Nc1cc(Sc2ccccc2)ccc1N=C(NC(=O)OC)NC(=O)OC [Febantel] | 12.3 ± 0.18
4 | Cc1ccsc1/C=C/C1=NCCCN1C [Morantel tartrate] | 12.28 ± 0.098
5 | CC1=C[C@H]2C(=O)O[C@H]3C[C@@H](C/C=C(\C)C[C@@H](C)/C=C/C=C4\CO[C@H](/C1=N\O)[C@@]42O)O[C@@]1(CC[C@H](C)[C@@H](C)O1)C3.CC[C@H]1O[C@]2(CC[C@@H]1C)C[C@@H]1C[C@@H](C/C=C(\C)C[C@@H](C)/C=C/C=C3\CO[C@@H]4/C(=N\O)C(C)=C[C@@H](C(=O)O1)[C@]34O)O2 [Milbemycin Oxime] | 12.36 ± 0.099
6 | CC1=Nc2ccc(Cl)cc2S(=O)(=O)N1 [Diazoxide] | 12.4 ± 0.1
7 | O=C(O)c1cc(O)c2c(c1)[C@H]([C@H]1c3cc(C(=O)O)cc(O)c3C(=O)c3c(O[C@@H]4O[C@H](CO)[C@@H](O)[C@H](O)[C@H]4O)cccc31)c1cccc(O[C@@H]3O[C@H](CO)[C@@H](O)[C@H](O)[C@H]3O)c1C2=O [Sennoside A] | 12.57 ± 0.12
8 | Oc1ccc([C@H]2COc3cc(O)ccc3C2)cc1 [Equol] | 12.4 ± 0.17
9 | COc1ccc2cc(CCC(C)=O)ccc2c1 [Nabumetone] | 12.5 ± 0.13
10 | CO/N=C(\C(=O)N[C@@H]1C(=O)N2C(C(=O)O)=C(CSc3nc(=O)c(O)nn3C)CS[C@H]12)c1csc(N)n1 [Ceftriaxone Sodium Trihydrate] | 12.23 ± 0.09
11 | CO/N=C(\C(=O)N[C@@H]1C(=O)N2C(C(=O)OC(C)OC(C)=O)=C(COC(N)=O)CS[C@H]12)c1ccco1 (stereo partly specified) [Cefuroxime axetil] | 12.59 ± 0.065
12 | CNCCCN1c2ccccc2CCc2ccccc21 [Desipramine Hydrochloride] | 12.2 ± 0.14
13 | CC(C(=O)O)c1ccc2c(c1)[nH]c1ccc(Cl)cc12 (stereo unspecified) [Carprofen] | 13.82 ± 0.13
14 | CCC(C)n1ncn(-c2ccc(N3CCN(c4ccc(OCC5COC(Cn6cncn6)(c6ccc(Cl)cc6Cl)O5)cc4)CC3)cc2)c1=O (stereo unspecified) [Itraconazole] | 11.93 ± 0.1
15 | C=CCN1CCCC1CNC(=O)c1cc2nn[nH]c2cc1OC (stereo unspecified) [Alizapride HCl] | 12.3 ± 0.14
16 | CO/N=C(\C(=O)N[C@@H]1C(=O)N2C(C(=O)O)=C(CSc3nc(C)c(CC(=O)O)s3)CS[C@H]12)c1csc(N)n1 [Cefodizime Sodium] | 12.4 ± 0.13

Row | SMILES | mean cell size
17 | C[C@H](NCc1ccc(OCc2cccc(F)c2)cc1)C(N)=O [Safinamide Mesylate] | 12.4 ± 0.16
18 | Cc1ccnc(NS(=O)(=O)c2ccc(N)cc2)n1 [Sulfamerazine] | 12.5 ± 0.16
19 | N=C(N)NS(=O)(=O)c1ccc(N)cc1 [Sulfaguanidine] | 12.3 ± 0.36
20 | C=C[C@H]1CN2CC[C@H]1C[C@@H]2[C@@H](O)c1ccnc2ccc(OC)cc12 [Quinidine sulfate] | 12.4 ± 0.13
21 | COC(=O)Nc1nc2cc(C(=O)c3ccccc3)ccc2[nH]1 [Mebendazole] | 12.07 ± 0.077
22 | CC(=O)N1CCN(c2ccc(OCC3COC(Cn4ccnc4)(c4ccc(Cl)cc4Cl)O3)cc2)CC1 (stereo unspecified) [Ketoconazole] | 11.9 ± 0.21
23 | CCn1cc(C(=O)O)c(=O)c2cc(F)c(N3CCNC(C)C3)c(F)c21 (stereo unspecified) [Lomefloxacin HCl] | 12.1 ± 0.14
24 | CNS(=O)(=O)CCc1ccc2[nH]cc(C3CCN(C)CC3)c2c1 [Naratriptan HCl] | 12.4 ± 0.17
25 | CO[C@@]1(NC(=O)CSC[C@@H](N)C(=O)O)C(=O)N2C(C(=O)O)=C(CSc3nnnn3C)CS[C@@H]21 [Cefminox Sodium] | 12.6 ± 0.55
26 | CNCCCC1c2ccccc2C=Cc2ccccc21 [Protriptyline hydrochloride] | 12.4 ± 0.15
27 | CC1CCc2c(N3CCC(O)CC3)c(F)cc3c(=O)c(C(=O)O)cn1c23 (stereo unspecified) [Nadifloxacin] | 12.6 ± 0.13
28 | C[n+]1ccccc1/C=N/O [Pralidoxime chloride] | 11.9 ± 0.062
29 | Oc1ccc(Cl)c2cccnc12 [Cloxiquine] | 14.28 ± 0.12
30 | N[C@H]1CONC1=O [L-Cycloserine] | 11.54 ± 0.047
31 | CCN(CC)CC#CCOC(=O)C(O)(c1ccccc1)C1CCCCC1 (stereo unspecified) [Oxybutynin chloride] | 12.57 ± 0.03
